B1: design_606_b60ff77f-1541-4e5f-8260-46d5e5f6b85e_411_dldesign_0_cycle1_af2pred (protein)
chain: MEEELEKEKKEAEKFLEETKKIAEEAVKRAESGEDIAGAAHELYELKSEAEYLAKTSSPEAAKLYKEAAKIAKEALEEVRKRGKERKA
B2: design_606_b60ff77f-1541-4e5f-8260-46d5e5f6b85e_364_dldesign_0_cycle1_af2pred (protein)
chain: AEARDKAILEKAKKETEELAKKAEELAKKGAKKEEIEKVIKEIRKVGKEYAAKASPEVAPEILTIAGDAVAEAKGAYQEAKIK
B3: design_606_b60ff77f-1541-4e5f-8260-46d5e5f6b85e_1298_dldesign_0_cycle1_af2pred (protein)
chain: KEEEEKQIKELKEKVEKLKKEAEEAKTAEEALKVFKEARKVGKEARKLAEKASPELAKKAKEVAKEAAKVAELAAEKYAEKKSEEIRK
B4: design_606_b60ff77f-1541-4e5f-8260-46d5e5f6b85e_724_dldesign_0_cycle1_af2pred (protein)
chain: AAAQKAAEAAATLYENSNEAIWLAKKEGAKGAVEGKKLLEKGVAAAEAAAKEASPEDAAKLKKLAESRKERTEKAIKKALA
B5: design_606_b60ff77f-1541-4e5f-8260-46d5e5f6b85e_1331_dldesign_0_cycle1_af2pred (protein)
chain: SELEKGREVIKKAAEKAKKAAKEAAEKKGDPKKGEEKIKEIKELEEEGAKAEDPKVKSEKAAKIRQIKAEAEFELKK
B6: design_606_b60ff77f-1541-4e5f-8260-46d5e5f6b85e_1400_dldesign_0_cycle1_af2pred (protein)
chain: MAEAAQKAWENIAEAEYYAKKLKENPELKEEAKKIEEKIKKAKELLKKAQKTGDGELAKEAEKLAKEAAKEAKELVEK
B7: design_606_b60ff77f-1541-4e5f-8260-46d5e5f6b85e_842_dldesign_0_cycle1_af2pred (protein)
chain: MEEAKKKITELAEAAAAADPETAKKLLAEASRYLIDYISKNKLDSETISELVSYLKEKGKEALAQAKAKEAAA
B8: design_606_b60ff77f-1541-4e5f-8260-46d5e5f6b85e_148_dldesign_0_cycle1_af2pred (protein)
chain: NPKIEGEAALTRAEGAYESAKALPPEKAAEAYRKAAEIAKKQAEEAEKAGEEAKPYAEKIRKIAKEAEKKAKELEKA
B9: design_606_b60ff77f-1541-4e5f-8260-46d5e5f6b85e_580_dldesign_0_cycle1_af2pred (protein)
chain: MTEEEKKEAEKKAEEIKKLGKELAKKVLNSKDAEKEVKKAKKELREKGKKLAEAGNPEAKKIISKAVSEAYQLLNEAEWKNLK
B10: design_606_b60ff77f-1541-4e5f-8260-46d5e5f6b85e_1401_dldesign_0_cycle1_af2pred (protein)
chain: GAKAIAAKAAAYGYEIAAEIYRLDKEVGEKVRKYVVEKAKEAAASDEETAKKIGEEVKKEAEKALEEVKKK
B11: design_606_b60ff77f-1541-4e5f-8260-46d5e5f6b85e_1000_dldesign_0_cycle1_af2pred (protein)
chain: MSEYEKNLARAEAYADQLLDSAKKTGAAKGPEAEVAATKEAKDAATKYANSLGEEVGKEIKAKMEKEVKAVADAAAKALAA
B12: design_606_b60ff77f-1541-4e5f-8260-46d5e5f6b85e_976_dldesign_0_cycle1_af2pred (protein)
chain: SSEEIEEKNRKVSEVVHHAIKAIKAYADPALRDAYLAKAKAILPDAADALAAQVDAAKTGSTADAILNVADIAWDALT
B13: design_606_b60ff77f-1541-4e5f-8260-46d5e5f6b85e_762_dldesign_0_cycle1_af2pred (protein)
chain: SEEEKKIKELAKEMEEVGKEAAEAGKKNPEEGKKLRDIMIKLANEAVALAEKLGLEEEAKKIKEKAAELSAKAYEAIAENLA
B14: design_606_b60ff77f-1541-4e5f-8260-46d5e5f6b85e_1497_dldesign_0_cycle1_af2pred (protein)
chain: MEEESKKYIETATALLEEAKKALEEDKEKGLKLLEEASALAYEKAAEARQLGDKETAEKLREIAKEAREAAKKAR
B15: design_606_b60ff77f-1541-4e5f-8260-46d5e5f6b85e_490_dldesign_0_cycle1_af2pred (protein)
chain: MEAAKEAAKKVLELADLSAEASAEDFPEVEKKAEEALKFAEEVAKEDPEAGEKAKRTVKRILEDTRKAVEK
B16: design_606_b60ff77f-1541-4e5f-8260-46d5e5f6b85e_1003_dldesign_0_cycle1_af2pred (protein)
chain: SMKEKEEKYKEAKEKLEKQREAVKEGEKLAKESPEMGLALMRAAVKRAEEVAKKLEKEDPEKGPEAKKMAEEVRKLAKEAEKKIKEEL
B17: design_606_b60ff77f-1541-4e5f-8260-46d5e5f6b85e_637_dldesign_0_cycle1_af2pred (protein)
chain: MEEEEERRRVLEIAREDAEEALAKAKAAAEKGELDGVAIGLARGNASVLDEETGKKVREAADKVEAAAKAAQAAK
B18: design_606_b60ff77f-1541-4e5f-8260-46d5e5f6b85e_64_dldesign_0_cycle1_af2pred (protein)
chain: GSSEEAERDSRLVSEMVRAARAGAEAAARLPPAEAARYRAELAALVAAMYDALGAGSPAAEEYVARVRALAAEIAARAAAA
B19: design_606_b60ff77f-1541-4e5f-8260-46d5e5f6b85e_1085_dldesign_0_cycle1_af2pred (protein)
chain: ATAKEAAEYAEKAREYMVELEYERIKAKREGDEETAKRLEKAIEEVREKLKKAREAMKAGDKEKALEYSKEALEIAKKAVEELKA
B20: design_606_b60ff77f-1541-4e5f-8260-46d5e5f6b85e_905_dldesign_0_cycle1_af2pred (protein)
chain: DNEEKKKELKEEAEKYKEELLKEKDEALKAGDFESAIFISKKAVKIKKLEEEGKKGNKEEVEKKKEEIKKEAKEALEFYKKNKE
B21: design_606_b60ff77f-1541-4e5f-8260-46d5e5f6b85e_370_dldesign_0_cycle1_af2pred (protein)
chain: DLVKEASKLSGQAYEYKAAADVGVLNKEELKAGAEIAKKAAELAKKIAKETTPEEAKKYLKQAETMKKIAEYLEKKAQEL
B22: design_606_b60ff77f-1541-4e5f-8260-46d5e5f6b85e_1596_dldesign_0_cycle1_af2pred (protein)
chain: SAAVKEKVAELTKKVNEARDNAFETGNWEEELAKIEKLAAEIAKVGNAEQAEAAEKGVNAMKSMAEALKEMEKK
B23: design_606_b60ff77f-1541-4e5f-8260-46d5e5f6b85e_1207_dldesign_0_cycle1_af2pred (protein)
chain: DEEKLKEAAEYLQEAAEYLAELKYLSKDPKNKELAEKAKKILKEAIEKGKKGTPEEALEIAKKAKEEIKKLAKKAKE
B24: design_606_b60ff77f-1541-4e5f-8260-46d5e5f6b85e_1326_dldesign_0_cycle1_af2pred (protein)
chain: AEAEKKAEEAAKEAEKIYKEMLKAVETKSKEEAAKFAKEAAEKLKKLAKKIYEATGKVPLEVLLALAEARVIAKK
B25: design_606_b60ff77f-1541-4e5f-8260-46d5e5f6b85e_200_dldesign_0_cycle1_af2pred (protein)
chain: EEEKLIADSAKEVDAAADKAMDAMAKNKEAAKAAKAELEALAAKFKELAEKGSPEVAKKMNLAAKTMKRFAELLKKAAS
B26: design_606_b60ff77f-1541-4e5f-8260-46d5e5f6b85e_1592_dldesign_0_cycle1_af2pred (protein)
chain: AAAAAAAAERAAIQKELDEIRDKYLEELEKNPENAEEIIKKAKEAVEALAKKHAKFAEEILKGGNGYVSLIEATAKMLERRKKEE
B27: design_606_b60ff77f-1541-4e5f-8260-46d5e5f6b85e_1318_dldesign_0_cycle1_af2pred (protein)
chain: DVAAALAAAKAAAAAKMAEVKKYGAETAEAVKDAIDMGNIYGAGSLAEVMVGPEAGKIAKAAAEAAAKARELAAKA
B28: design_606_b60ff77f-1541-4e5f-8260-46d5e5f6b85e_1160_dldesign_0_cycle1_af2pred (protein)
chain: AEAARRAALVAKVDAAFDDAGKTISEAKEKTPEEAKALVDAAIAKANAEAKAHPEAAKGFNAVADTAKSMGERIIAEKLA
B29: design_606_b60ff77f-1541-4e5f-8260-46d5e5f6b85e_600_dldesign_0_cycle1_af2pred (protein)
chain: AAAAEAKGKKINELRIEANDYAYEHEINSSNPELSKAYKEEAEKKIKEAEKIDPEGGKRIKKSFESIEEHVKKNL
B30: design_606_b60ff77f-1541-4e5f-8260-46d5e5f6b85e_733_dldesign_0_cycle1_af2pred (protein)
chain: DAATQKKASEAAAEAHEAAAEFTNKLKDKELKDKIKEIVREAIEKGKAATPEEALKIFTEAKKKIEDAAKKYA
B31: design_606_b60ff77f-1541-4e5f-8260-46d5e5f6b85e_1622_dldesign_0_cycle1_af2pred (protein)
chain: NDKELSKKVHEGYELVAEYEQDPSFIKKNKEKAKEIAKKAEEAAKAAEEGAKKYPELAKALEKIAKKAKEVAKEAKKVAK
B32: design_606_b60ff77f-1541-4e5f-8260-46d5e5f6b85e_888_dldesign_0_cycle1_af2pred (protein)
chain: EVEKLIKEVKEAGEKAAKADPDIADYIKNAVKTAEELMTKNAADLEKVKEIAEKAINTFKRIIENAEKAKELEAK
B33: design_606_b60ff77f-1541-4e5f-8260-46d5e5f6b85e_1086_dldesign_0_cycle1_af2pred (protein)
chain: EKAEKLIKEIKKLAKEAKKSTPEEAKKLLEEAKKLAKEVAKLGPEAAKLAKKALSEAAAAYYENKAENEWKERKEKE
B34: design_606_b60ff77f-1541-4e5f-8260-46d5e5f6b85e_1075_dldesign_0_cycle1_af2pred (protein)
chain: AEEKEKKAKEAAEKAEKFIEKAKKAIKEGDLFSAQAYVEAAKHAAEVAKKYDPEVGEKLLKKVEEVEKEI
B35: design_606_b60ff77f-1541-4e5f-8260-46d5e5f6b85e_1599_dldesign_0_cycle1_af2pred (protein)
chain: MPVVKAVSEYTKFVVSKMREAAAAGASEEELVGAVEEGEKYGEELGKKIGEEALEAVKDLSEMFKESARAAARARKA
B36: design_606_b60ff77f-1541-4e5f-8260-46d5e5f6b85e_1152_dldesign_0_cycle1_af2pred (protein)
chain: EEAEKYLKEIEKAKEEAEKLAEELKEEGDSKAAAKAATAAAVAESAALAAKANPEKAKEAAEKAKKALEKAKKYAKESREKKKA
B37: design_606_b60ff77f-1541-4e5f-8260-46d5e5f6b85e_898_dldesign_0_cycle1_af2pred (protein)
chain: MNITEKVAAAAQAALAALADPATAVAALSAARFTALDLVSEDIEAGEVAIEIFEKGDAGSRRVARIIRSHVEALKRN
B38: design_606_b60ff77f-1541-4e5f-8260-46d5e5f6b85e_118_dldesign_0_cycle1_af2pred (protein)
chain: MLEEVKEKAKELKAAKGTPEEKLKLAREARELFRRAREELSARGATPEEAEAMHELRQAAAELEAEAKRELKE

What follows are binders tested against VTCN1, Q7Z7D3.
VTCN1, Q7Z7D3, sequence (Q7Z7D3 whole entry): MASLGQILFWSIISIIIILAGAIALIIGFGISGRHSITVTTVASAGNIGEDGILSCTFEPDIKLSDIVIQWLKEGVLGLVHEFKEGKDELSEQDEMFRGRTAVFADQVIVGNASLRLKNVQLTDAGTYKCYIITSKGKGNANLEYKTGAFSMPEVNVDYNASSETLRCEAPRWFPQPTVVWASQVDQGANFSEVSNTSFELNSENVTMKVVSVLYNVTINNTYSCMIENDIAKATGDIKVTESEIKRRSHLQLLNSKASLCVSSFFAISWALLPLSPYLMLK

Binding in a display sort, inactive:
B1 not found, B2 not found, B3 not found, B4 not found, B5 not found, B6 not found, B7 not found, B8 not found, B9 not found, B10 not found, B11 not found, B12 not found, B13 not found, B14 not found, B15 not found, B16 not found, B17 not found, B18 not found, B19 not found, B20 not found, B21 not found, B22 not found, B23 not found, B24 not found, B25 not found, B26 not found, B27 not found, B28 not found, B29 not found, B30 not found, B31 not found, B32 not found, B33 not found, B34 not found, B35 not found, B36 not found, B37 not found, B38 not found
